# From PubChem BioAssay AID686978 (National Center for Advancing Translational Sciences (NCATS), 2013)
# The campaign covered roughly 420,000 compounds. About 64,000 (15%) were called active. Roughly 27% stayed inconclusive and do not appear here. Calls come from the whole dose curve; as a rule, active = well fitted inhibition curve with a large enough effect; inconclusive = small, poorly fitted or top-dose-only effect; inactive = flat fitted curve, though single readings scatter. A selection follows.
# Experiment: qHTS for Inhibitors of human tyrosyl-DNA phosphodiesterase 1 (TDP1): qHTS in cells in absence of CPT; note: nearly all actives have a fitted effect of over 55% in size
# Conditions: DT40 Tdp1-/- hTDP1 cells, no CPT, ATP luminescence, 48 h; activity change, negative = growth inhibition: at 46.2 µM (top of the series)
# Text: Human tyrosyl-DNA phosphodiesterase 1 (TDP1) is a novel repair gene, and we propose to use it as a new target for anticancer drug development. TDP1 is not an essential protein, but under treatment with topoisomerase I poison (camptothecin: CPT), TDP1 works as a critical factor for cell survival. To directly identify novel TDP1 inhibitors active in a cellular environment, we have knocked-out the Tdp1 gene in chicken DT40 cells (Tdp1-/-) and generated a complemented counterpart cells that contains a stable transfection of the human TDP1 gene (Tdp1-/-;hTDP1 cells). For the primary screen, Tdp1-/-;hTDP1 cells will be exposed to small molecules in the presence or absence of CPT, and their growth kinetics will be evaluated after 48 hours by measuring ATP activity. […] The hit compounds will then be evaluated in the presence or absence of CPT using Tdp1-/- cells. […] In tertiary assays, biochemical gel-based assays will be used to assess whether the hit compounds specifically target TDP1.
# To this end, we have screened this cell line against the MLSMR in two primary screens. In one screen we add CPT and in the other we screen in the absence of CPT; this AID represents the screen where CPT was absent.
# NIH Chemical Genomics Center [NCGC]
# NIH Molecular Libraries Probe Centers Network [MLPCN]
# Assay Submitter (PI): Yves Pommier, NCI
# DT40-hTDP1 cells without 20 nM Camptothecin (add 20 microL of DMSO in 1 L of cell culture medium) were dispensed at 400 cells/5microL/well in tissue culture treated 1536-well white wall/solid bottom assay plates (Greiner Bio-One North America, NC, U.S.A.) using a Multidrop Combi 8 channel dispenser (Thermo Fisher, Waltham, MA, USA). 23 nL compounds and controls were transferred using the pin tool (Kalypsys, San Diego, CA, USA) to the assay plates. The assay plates were then incubated at 37 masculineC for a minimum 48 hr. Three microL of Cell Titer Glo solution was added to the plates and incubated at RT in dark for 30 min. Luminescence was read using ViewLux (Perkin Elmer) with 1 sec exposure slow speed, high gain and 2x binning.
# % is set by controls: 0 for no effect and ±100 for the full control effect; potency is the fitted concentration of half-maximal effect.
Structure (SMILES),"activity change, negative = growth inhibition",Potency
COc1ccc(O)c(/C=N/N=C/c2cccc([N+](=O)[O-])c2)c1,7.16% (inactive),–
c1ccc2c(c1)OCC(CNc1ncnc3nc[nH]c13)O2 (configuration not stated),–,13 µM (active)
Cn1cnnc1SCC(=O)NNC(=O)COc1ccc(Br)cc1,0.551% (inactive),–
O=C1NC(c2ccccc2)=NC1(Nc1ccccn1)C(F)(F)F (configuration not stated),-0.592% (inactive),–
COc1cccc(C(=O)N(Cc2cccc(Cl)c2)Cc2ccco2)c1,–,14.6 µM (active)
CCCNC(=O)C1(C)CCN1C(=O)C1(c2ccccc2)CC1 (configuration not stated),-9.77% (inactive),–
CSc1ccc(Cl)c(C(=O)OCC(=O)N2CC(C)OC(C)C2)c1 (configuration not stated),7.32% (inactive),–
CCN(CC)CCCNC(=O)Cn1cnc2sc(C)c(S(=O)(=O)N3CCN(c4ncccn4)CC3)c2c1=O,-1.58% (inactive),–
COc1cccc(C(C(=O)NC2CCCC2)N(C(=O)c2ccco2)c2cccc(C(C)=O)c2)c1OC (configuration not stated),-19.3% (inactive),–
S=c1[nH]nc(/C=C/c2ccccc2)o1,-6.07% (inactive),–
CCOc1ccc(NC(=O)c2c(NC(=O)Cc3ccccc3)sc3c2CCCCC3)cc1,–,20.6 µM (active)
CCC(Sc1nnc(-c2ccc(OC)cc2)c(-c2ccc(OC)cc2)n1)C(=O)NC1CCCCC1 (configuration not stated),–,13 µM (active)
COc1ccc(C(=O)NNC(=S)NC(=O)c2ccccc2)cc1,–,16.4 µM (active)
CCN1C(=O)CS/C1=N\c1nccs1,-2.04% (inactive),–
Cc1cccc(NC(=O)Cn2cc(S(=O)(=O)Cc3ccccc3Cl)c3ccccc32)c1,–,20.6 µM (active)
Cc1cccc(C(=O)NCCCN2CCCC2=O)c1,-23.4% (inactive),–
CC(C)Oc1ccc(NC(=O)c2cc3ccccc3o2)cc1,-62.1% (inactive),–
CC(C=Cc1ccccc1)=NNS(=O)(=O)c1ccc([N+](=O)[O-])cc1,-24.8% (inactive),–
CC(CC(=O)N1CCN(S(=O)(=O)c2ccccc2)CC1)n1cncn1 (configuration not stated),-11.7% (inactive),–
COc1ccccc1C(=O)Nc1ccnn1C1CCN(C(=O)C(C)(C)C)CC1,-15.1% (inactive),–
NC(=O)C1CCN(C(=O)c2cccc(NC(=O)c3nsc4ccccc34)c2)CC1,–,16.4 µM (active)
C=CCn1c(SCC(=O)NC)nnc1C12CC3CC(CC(C3)C1)C2,-17.5% (inactive),–
CSC1=NC2(C)CCCCC2C12C=CC(=O)C=C2 (configuration not stated),13.8% (inactive),–
CCOc1ccc(NC(=O)CCC(=O)NNC(=O)NC2CCCCC2)cc1,-28.5% (inactive),–
CC1CC(C)CN(CCCNC(=O)c2csc3c2CCCCC3)C1 (configuration not stated),-2.49% (inactive),–
Cc1cccc(NC(=O)CSc2nnc(-c3ccco3)o2)c1,4.91% (inactive),–

Structure (SMILES),"activity change, negative = growth inhibition",Potency
COc1cc(OC)c(/C=C/c2ccnc3ccccc23)c(OC)c1,–,8.91 µM (active)
CCOC(=O)C1CCN(C(=O)COC(=O)C2CCN(S(=O)(=O)c3ccc4c(c3)OCCO4)CC2)CC1,-2.44% (inactive),–
O=Cc1ccc(Oc2cccc(C(F)(F)F)c2)nc1,-4.01% (inactive),–
CN1OC[C@@H]2CN(C(=O)c3cccnc3)[C@H](c3ccc(N4CCCCC4)cc3)C[C@@H]21,12.5% (inactive),–
COc1ccc(C(=O)Nc2nncs2)c(OC)c1,-3.64% (inactive),–
COC(=O)N1CCC[C@@]2(CCN(C(=O)NC(C)C)C2)C1,-2.27% (inactive),–
CCOC(=O)N1CCN(C(=O)C[C@@H]2C[C@@]3(C(=O)OC)CCCCC=C3N(CCC3=CCCCC3)C2=O)CC1,–,16.4 µM (active)
O=C(CCCCn1c(=O)[nH]c2ccccc2c1=O)NCc1ccc2c(c1)OCO2,-26.8% (inactive),–
Cc1nnc(SC(C(=O)Nc2cc(Cl)cc(Cl)c2)c2ccccc2)[nH]c1=O (configuration not stated),3.42% (inactive),–
O=C(c1cn2ccccc2n1)N1CCc2c([nH]c3ccccc23)C1c1ccccn1 (configuration not stated),-8.01% (inactive),–
C/C(CC(=O)NC(C)(C)C)=N\NC(=O)c1ccco1,3.84% (inactive),–
Cc1ccc(CC(=O)Nc2cccc(C#N)c2)cc1,-11.9% (inactive),–
COC(=O)N(C)C[C@@H]1OCc2cnnn2CCCC(=O)N([C@@H](C)CO)C[C@@H]1C,-12.9% (inactive),–
COc1cc(-c2nc(-c3ccncc3)no2)cc(OC)c1OC,0.674% (inactive),–
Cc1ccc(NC(=O)CCNC(=O)c2ccc([N+](=O)[O-])cc2)cc1S(=O)(=O)N1CCOCC1,-13.7% (inactive),–
CN1C(=O)C(CC(N)=O)N(NC(=O)c2ccc(Cl)cc2)C1=S (configuration not stated),-2.93% (inactive),–
COc1cc(NC(=O)c2cc3ccc4cccnc4c3[nH]2)cc(OC)c1OC,-8.52% (inactive),–
CCN(CC)S(=O)(=O)c1ccc(N2CC(C(=O)NCc3cccnc3)CC2=O)cc1 (configuration not stated),-13.1% (inactive),–
CC(=O)c1ccc(S(=O)(=O)Nc2ccc(-c3ccc4nncn4n3)cc2)cc1,13.5% (inactive),–
CN1CCN(c2ncncc2-c2ccc(C(=O)N(C)C)cc2)CC1,2.5% (inactive),–
COc1ccc(S(=O)(=O)N2CCN(C(=S)NCC3CCCO3)CC2)cc1OC (configuration not stated),1.23% (inactive),–
CCCCCCCC/C=C\CCCCCCCC(=O)OC[C@H](CO)OC(C)=O,-8.7% [at 4.12 µM] (inactive),–
Oc1ccc(N=Nc2nccs2)c(O)c1,–,20.6 µM (active)
CC(C)C(C)NC(=O)COc1ncnc2ccccc12 (configuration not stated),2.12% (inactive),–
Cc1[nH]c2ccccc2c1SCC(=O)Nc1nccs1,-6.86% (inactive),–
C=CCOc1cccc(CNn2cn[nH]c2=S)c1,-18.6% (inactive),–
